# Data as given in PubChem BioAssay AID1851 (National Center for Advancing Translational Sciences (NCATS), 2009).
# Hit rate of the full screen: of about 16,000 compounds, about 5,100 (32%) were called active. Not shown: some 25% with an inconclusive outcome. The call rests on the fitted dose curve; in most records, active means well fitted curve in the direction sought with a large enough effect; inconclusive means small, poorly fitted or top-dose-only effect, or effect the other way; inactive means no such curve, though single readings can be large or run the other way. This is one part of the list.
# Target: Cytochrome P450 3A4 (Homo sapiens) (UniProt P08684)
# Assay: Cytochrome panel assay with activity outcomes
# Details: recombinant CYP, pro-luciferin dealkylation, luminescence, p450-cyp3a4; series mostly up to 57.1 µM; activity, negative = inhibition: at the top concentration
# On the % scale 0 is the no-effect control and ±100 the full control effect.
# Sequence of Cytochrome P450 3A4 (Homo sapiens) (P08684 whole entry, looked up): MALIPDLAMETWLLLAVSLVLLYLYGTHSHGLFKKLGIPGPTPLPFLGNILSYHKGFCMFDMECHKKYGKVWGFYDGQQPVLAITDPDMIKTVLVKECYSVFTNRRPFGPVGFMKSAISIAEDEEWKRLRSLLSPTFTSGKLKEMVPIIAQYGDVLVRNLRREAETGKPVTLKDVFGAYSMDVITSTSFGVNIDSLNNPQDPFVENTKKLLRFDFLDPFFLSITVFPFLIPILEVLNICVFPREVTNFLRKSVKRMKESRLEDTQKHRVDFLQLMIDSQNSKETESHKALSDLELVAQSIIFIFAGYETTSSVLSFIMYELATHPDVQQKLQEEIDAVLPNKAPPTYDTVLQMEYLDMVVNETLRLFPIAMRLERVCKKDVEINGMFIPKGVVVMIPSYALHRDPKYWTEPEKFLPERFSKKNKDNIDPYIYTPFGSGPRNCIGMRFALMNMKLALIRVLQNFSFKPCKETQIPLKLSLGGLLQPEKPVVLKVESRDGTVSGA
Compound,AC50,"activity, negative = inhibition"
Clc1cccc(Cl)c1CSc1nnc(/C=C/c2ccccc2)o1,,-16.1% [at 11.4 µM] (inactive)
COc1c(/C=N/Nc2nc(N3CCCCC3)nc(N3CCCCC3)n2)cccc1[N+](=O)[O-],3.98 µM (active),
Cc1ccccc1OCC(=O)NC(=S)Nc1ccc(Br)c(C)n1,,-6.09% (inactive)
Cc1ccc(CNC(=O)CCNS(=O)(=O)c2ccc3c(c2)c(=O)n(C)c(=O)n3C)cc1,1.78 µM (active),
N#CCCn1c(=O)c(-c2cc(F)cc(F)c2)nc2cnc(Nc3ccccc3)nc21,,-28.1% (inactive)
CC(=O)c1ccc(-n2nnnc2SCC(=O)Nc2cccc(NC(=O)c3ccco3)c2)cc1,3.98 µM (active),
O=C(N/N=C/C1CCCCC1)c1ccccn1,,-7.05% [at 11.4 µM] (inactive)
CCOC(=O)CCN1C(=O)[C@H]2[C@H]3[C@H](O)[C@H](O)C/C(=N/OCC(C)C)[C@@H]3CC[C@@H]2C1=O,,-27.7% [at 11.4 µM] (inactive)
Cn1cc(-c2nc3cncnc3n(CCN)c2=O)c2ccccc21,12.6 µM (active),
COc1cc2nc(SCc3ccc(Cl)cc3Cl)n(Cc3cccs3)c(=N)c2cc1OC,2 µM (active),
C=C(C)C(=O)N1CC2(CC(c3cccc(NC(=O)c4ccccc4)c3)=NO2)C[C@@H]1C(N)=O (stereo partly drawn),,14.3% (inactive)
CC(/C=N/NC(=O)Cc1cccs1)=C\c1ccco1,,1.99% [at 2.29 µM] (inactive)
CCS(=O)(=O)c1ccc2c(c1)N(S(C)(=O)=O)CC(C(=O)NCCOC)O2 (stereo not drawn),,-7.69% (inactive)
Cn1nnnc1SCc1ccccc1[N+](=O)[O-],,3.46% [at 2.29 µM] (inactive)
OCCCNc1ncnc2[nH]ncc12,,-20.7% [at 11.4 µM] (inactive)
CCOC(=O)CCN1C(=O)[C@H]2[C@H]3[C@H](O)[C@H](O)C/C(=N/OCC(C)C)[C@H]3CC[C@@H]2C1=O,,-22.9% [at 11.4 µM] (inactive)
Cc1cccc(-c2nnc(SCc3ccccc3)o2)c1,,-29.6% (inactive)
COc1ccc(CCNC(=O)COc2ccc(S(=O)(=O)NC3CCCCC3)cc2Cl)cc1,7.08 µM (active),
COc1ccc(/C=C/c2ccncc2)cc1,1.58 µM (active),
CCN(CC)C(=O)CSc1nnc(-c2cc3ccccc3cc2O)n1CC,7.94 µM (active),
Cc1cccn2c(/C=N/OCc3ccc(F)cc3)c(-c3ccc(Cl)cc3)nc12,,-20.4% (inactive)

Compound,AC50,"activity, negative = inhibition"
CC1Cc2ccccc2N1C(=O)c1cc2c(=O)n3ccccc3nc2n1C (stereo not drawn),,-16.7% (inactive)
O=C(NCCc1c[nH]c2ccccc12)[C@@H]1C[C@H]1[C@@H](NP(=O)(c1ccccc1)c1ccccc1)c1ccccc1,1.26 µM (active),
COc1cccc(-c2cncnc2NC2CCNCC2)c1,,-17.5% (inactive)
COCCNC(=O)CCn1c(=O)oc2ccccc21,,-1.1% (inactive)
O=C(CN1CCN(S(=O)(=O)c2ccc(F)cc2)CC1)Nc1ccc2c(c1)OCO2,2 µM (active),
O=C(Nc1ccc(Cl)cc1)c1cnc(-c2ccccc2)nc1-c1ccccc1,,-16% (inactive)
O=C(O)[C@H](Cc1cc(I)c(O)c(I)c1)C1CCCCC1,,-12.6% [at 11.4 µM] (inactive)
COCC(=O)N1CCC2(CC1)CN(C(=O)Nc1cccc(F)c1)C2,,-6.8% (inactive)
Cc1c(C)c(C)c(CC2(C)CSC2)c(CC2(C)CSC2)c1C,,-14.4% [at 11.4 µM] (inactive)
Nc1nc(Br)c2c(F)cccc2c1-c1ccc(F)cc1,22.4 µM (active),
COc1ccccc1CNC(=O)C/C(C)=N/NC(=O)Cc1ccccc1,7.94 µM (active),
CC(Sc1nnc(C(C)N(C)C)n1-c1ccc(Cl)cc1)C(=O)Nc1ccc2c(c1)OCO2 (stereo not drawn),0.891 µM (active),
CCCc1c(OCCCOc2ccc(OCC(=O)O)cc2)ccc(CC=O)c1O,,-13.9% (inactive)
CC(C)(C)c1ccc(C(=O)NCc2ccc(Cl)cc2)cc1,,-23.4% (inactive)
COc1cccc(C2C3(C#N)C(N)=NC(OC)(OC)C23C#N)c1 (stereo not drawn),,-16.8% [at 2.29 µM] (inactive)
COc1ccccc1CN1CC2(CCN(S(=O)(=O)c3ccccc3)CC2)C1,20 µM (active),
CCOc1ccc(C(Nc2ccc(C)cc2)P2(=O)OCC(C)(C)CO2)cc1 (stereo not drawn),3.98 µM (active),
c1ccc2c(CN3CCN(Cc4c[nH]c5ccccc45)CC3)c[nH]c2c1,,-20.1% [at 11.4 µM] (inactive)
N=C(N)S[C@H]1c2ccccc2-c2cc([N+](=O)[O-])ccc21,5.01 µM (active),
CC1CCOC2(O1)C(=O)N(CN1CCN(c3ccccc3F)CC1)c1ccccc12 (stereo not drawn),,-17.6% (inactive)
COc1ncc2nc(CCc3ccccc3)c(=O)n(C)c2n1,,0.537% (inactive)

Compound,AC50,"activity, negative = inhibition"
COc1ccc(NC(=O)COC(=O)Cn2c(C)nc3ccccc32)cc1OC,,8.93% [at 2.29 µM] (inactive)
CCC(=O)Nc1cccc(NC(=O)c2cccc([N+](=O)[O-])c2)c1,22.4 µM (active),
O=C(O)CSCNC(=O)CC12CC3CC(CC(C3)C1)C2,0.224 µM (active),
COc1ccc2[nH]c3c(c2c1)CN(C)CC3,,0.59% (inactive)
C/C(=N\N1CCN(C2c3ccccc3-c3ccccc32)CC1)c1ccncc1,1 µM (active),
COc1ncc2nc(-c3ccccc3)c(=O)n(C)c2n1,,-25.8% (inactive)
O=C(CSc1nc2ccccc2o1)Nc1nc2ccccc2s1,,-7.57% [at 2.29 µM] (inactive)
CCOC(=O)c1sc(N(Cc2ccccc2)C(=O)CN2C(=O)CN(C)C2=O)nc1C,12.6 µM (active),
c1ccc(Nc2ncncc2-c2ccc3c(c2)OCO3)cc1,0.794 µM (active),
Nc1c(-c2cccs2)cnn1-c1nc(-c2ccc(F)cc2)cs1,3.98 µM (active),
CC(C)C(=O)Nc1ccc(Sc2ccc(F)cc2)cc1,,-3.21% (inactive)
COc1cc(/C=C\c2ccc(OC)cc2OC)cc(OC)c1,15.8 µM (active),
O=C(N=NC(=O)c1ccc2c(O)n(C3CCCCC3)c(O)c2c1)c1cccnc1,11.2 µM (active),
CC(C)(C)NC(=O)Cn1cnc([N+](=O)[O-])n1,,-0.672% (inactive)
Cc1ccc(C(=O)N/C(=C\c2ccc(Br)cc2)c2nc(=S)[nH][nH]2)cc1,22.4 µM (active),
CCNc1ncc2nc(CCc3ccccc3)c(=O)n(CCC#N)c2n1,15.8 µM (active),
CN1CCc2cc(NC(=O)Nc3cccnc3)ccc21,12.6 µM (active),
CC(C)N(Cc1ccccc1)S(=O)(=O)c1n[nH]c(C(C)(C)C)n1,,-24.5% [at 11.4 µM] (inactive)
Cc1ccc(C)c(-n2c(CNC(=O)c3ccco3)nnc2SCC(=O)N2CCc3ccccc32)c1,7.08 µM (active),
CCC(C)NS(=O)(=O)c1ccc(OCC(=O)NCC2CCCO2)cc1 (stereo not drawn),,-6.74% (inactive)
COc1cccc(C(=O)Nc2ccc(NC(=O)c3ccco3)cn2)c1,,-4.16% [at 2.29 µM] (inactive)
